In the library only some 2.3% were active in any assay of this set; here they are far more common.
IkB sig inh = suppresses IkB signaling in ABC-DLBCL reporter cells | ABC-DLBCL IkBa-CBG/CBR dual luciferase ratio, 4 h; response scale: scaled: untreated 0%, proteasome inhibitor 100% | AID 445 | hit rate 0.04% among 110,000 | Potency, µM (series often up to 57.1 µM), without a hit: at the highest dose IkBa stabilization activation; active = well fitted curve in the direction sought with a large enough effect in the signal ratio, not every such curve was filed as active; inconclusive = small, poorly fitted or top-dose-only effect, or a change in a side signal; the % refers to the signal ratio;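 also: the direction sought is a rising ratio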
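Curves were fitted separately to fusion (green), unfused (red) and ratio luminescence, then classed by r2, magnitude and activity. Cells: OCI-Ly3, 4 h compound plus doxycycline at 37C; 10 uM MG-132 defined full response.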
p53ts 39C tox = p53ts cell cytotoxicity, nonpermissive temperature. H1299-p53A138V viability at 39C, ATP luminescence, 24 h. Potency, µM (doses to about 46.1 µM), for the others: at the top dose activity change, negative = cell killing, hits mostly cytotoxic. hit rate 1.5% among 130,000; also: % is scaled to controls: 0 for no effect and ±100 for the full control effect; nearly all actives have a fitted effect of over 55% in size
Peg3 imprint = inducers of genomic imprint erasure in mouse ES cells | AID 1948 | Potency, µM (highest dose often 60.7 µM), for the others: top-dose activity change, positive = activation, hits mostly activators | mouse ES Peg3-LacZ reporter, beta-gal luminescence, 40 h | hit rate 0.02% among 110,000
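Readout: BetaGlo luminescence (5 min, room temp) for LacZ from the normally silent maternal Peg3 allele in female Peg3LacZ-Neo ES cells. Cells 300/well, 40 h, 37C, 5% CO2. Data normalized per plate to negative controls.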
ERK AVP inh = inhibitors of vasopressin-stimulated ERK signaling pathway; hit rate 0.99% among 72,000; Potency, µM (top dose mostly 57.5 µM), inactives show top-dose activity, negative = inhibition, usual class: inhibitors; HEK293-V1b, vasopressin-stimulated pERK AlphaScreen; AID 995; also: % is scaled to controls: 0 for no effect and ±100 for the full control effect; nearly all actives have a fitted effect of over 55% in size
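Overnight-seeded V1b-HEK293 cells in 1% FBS got compound, then vasopressin (25 nM final, 5 min, 37C), then lysis buffer. AlphaScreen detection of phospho-ERK; activity normalized to basal and full-stimulation controls.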
p53ts 32C kill = cytotoxicity in p53ts cells at permissive temperature. AID 924. Potency, µM (series often up to 46.1 µM), inactives show top-dose activity change, negative = cytotoxicity, usual class: cytotoxic. hit rate 0.93% among 130,000. H1299-p53A138V at 32C, ATP luminescence viability, 24 h;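 also: 0% = DMSO and -100% = full killing by reference compound; nearly all actives have a fitted effect of over 55% in size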
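Cells: H1299 p53ts (A138V), 600/well, pre-incubated 16–30 h at 37C. Cpd up to 46 uM, 24 h, 32C. Readout: ATPlite luminescence, 20 min RT. Normalization: DMSO vs tamoxifen 100 uM. AC50 by Hill equation.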
An asterisk follows results filed as active; ? = inconclusive; · = no result shown; [ ] = remark or other dose. Unless noted, calls follow the shape of the dose curve; as a rule, active = well fitted curve in the direction sought with a large enough effect; inconclusive = small, poorly fitted or top-dose-only effect, or another doubt; inactive = no such curve, though single readings can be large; an effect the other way counts as inactive or inconclusive. Potency is read from the fitted curve at half-maximal effect.

SMILES	IkB sig inh	p53ts 39C tox	Peg3 imprint	ERK AVP inh	p53ts 32C kill
CCOC(=O)C1CCN(C(=O)c2ccc(NC(=O)c3nsc4ccccc34)cc2)CC1	?	?	-3.8%[10.9 µM]	·	?
COC(=O)c1ccc(Nc2nc(-c3ccc(C)cc3)nc3ccccc23)cc1	?	12.6µM*	-22.9%[10.9 µM]	·	?
Cc1oc2ccc(O)c(CN3CCCCCC3)c2c1C(=O)Nc1cccc(C(F)(F)F)c1	3.2%	15.8µM*	-10.7%[10.9 µM]	·	-29.0%
CC[C@@H](Nc1ncnc2nc[nH]c12)C(=O)O	0.9%[11.4 µM]	8.0%[9.22 µM]	-11.3%[10.9 µM]	10.2%[11.5 µM]	1.7%[9.22 µM]
CCC(C(=O)NCCc1ccc(OC)c(OC)c1OC)n1nc(C)c2sc3ccccc3c2c1=O (stereo not drawn)	-2.8%	-28.8%	-12.6%[10.9 µM]	·	-7.9%
NS(=O)(=O)c1ccc(NC(=O)c2csnn2)cc1	0.0%	13.9%	-14.7%[10.9 µM]	·	-3.0%
Cc1cccc(OC(=O)c2cc(-c3ccc4c(c3)OCCO4)on2)c1C	0.5%	?	-12.0%[10.9 µM]	·	20µM*
Cc1ncn(-c2ccccc2O)c1C	0.7%[11.4 µM]	-4.5%[9.22 µM]	-26.6%[10.9 µM]	-29.8%[11.5 µM]	1.1%[9.22 µM]
c1ccc2c(NC3CC3)nc(-c3ccoc3)nc2c1	1.3%[11.4 µM]	-1.7%	-12.1%	-28.8%	13.4%
CN(C)C=O	-2.5%	-15.2%	2.3%	·	2.2%[1.84 µM]
COc1ccc(C2CC(c3c(O)cc(C)oc3=O)=NCCS2)c(OC)c1 (stereo not drawn)	-1.4%	2.51µM*	-16.5%	-6.0%	3.98µM*
N#C[C@@H](N=Nc1ccccc1C(=O)O)C(N)=O	-0.5%[11.4 µM]	-5.1%[9.22 µM]	-13.7%[10.9 µM]	-0.5%[11.5 µM]	-1.5%[9.22 µM]
CCCCN(C)CC(O)Cn1cc(/C=C/C(=O)c2ccc(OC)c(OC)c2)c2ccccc21 (stereo not drawn)	?	15.8µM*	?	·	20µM*
CCCN(CCC)CC(O)Cn1cc(/C=C/C(=O)c2ccc(OC)cc2)c2ccccc21 (stereo not drawn)	?	10µM*	-4.1%[10.9 µM]	·	?
COc1nc(C)ccc1-c1noc(-c2ccccn2)n1	-3.8%	10µM*	-75.6%	-24.0%	10µM*
O=C(COC(=O)c1cccc(NC(=O)c2ccc(Br)cc2)c1)c1ccc(Cl)cc1	?	?	-10.3%[10.9 µM]	·	-29.8%
O=C(c1cc(-c2ccc(Cl)c(Cl)c2)on1)N1CCCC1	10.4%	4.2%	-8.5%	-6.1%	-3.8%
CC[C@]1(O)C[C@H]2CN(CCc3c([nH]c4ccccc34)[C@](C(=O)OC)(c3cc4c(cc3OC)N(C=O)[C@H]3[C@@](O)(C(=O)OC)[C@H](OC(C)=O)[C@@]5(CC)C=CCN6CC[C@]43[C@H]65)C2)C1	?	31.6µM*	·	15.9%	?
c1ccc(-c2cc3c(ccc4nonc43)nn2)cc1	0.4%	0.6%	-25.9%	-2.5%	-4.3%
C[C@H](NC(=O)c1ccc(Cl)c(Cl)c1)c1ccc(-c2ccccc2)cc1	3.1%[11.4 µM]	9.4%[9.22 µM]	-12.2%[10.9 µM]	-6.8%[11.5 µM]	13.4%[9.22 µM]
N/N=C1/c2ccccc2N[C@H]1OC(=O)Nc1ccccc1	13.2%[11.4 µM]	6.0%[9.22 µM]	-22.9%[10.9 µM]	-15.6%[11.5 µM]	-3.9%[9.22 µM]
Cc1ccc(Cl)cc1NS(=O)(=O)c1ccc2oc(=O)c3ncn(C)c3c2c1	6.6%	20µM*	-4.1%[10.9 µM]	·	?
Cc1ccc(CSc2nc3cccnc3n2Cc2ccc(C(=O)NC3CCCCC3)cc2)cc1	·	·	·	·	11.2µM*
CCC(Sc1nncn2c1cc1oc(C)cc12)C(=O)Nc1ccc(F)cc1 (stereo not drawn)	?	20µM*	-13.5%[10.9 µM]	·	-24.3%
C[C@H]1/C=C\CC(=O)OC[C@H](C)C(=O)N2CCC[C@@H]2C(=O)OC1	·	-0.4%[9.22 µM]	·	-2.4%[11.5 µM]	0.9%[9.22 µM]
SMILES	IkB sig inh	p53ts 39C tox	Peg3 imprint	ERK AVP inh	p53ts 32C kill
COc1ccc(C(=O)COC(=O)C(CC(C)C)N2C(=O)c3ccccc3C2=O)cc1 (stereo not drawn)	·	?	·	·	15.8µM*
c1ccc2c(c1)CCN(c1nc3cc4c(cc3s1)OCO4)C2	?	?	-78.2%	-7.8%	12.6µM*
CCOC(=O)c1ccc(NC(=O)CSc2nc3c(c(=O)n2C)SC(C)C3)cc1 (stereo not drawn)	-0.6%	12.6µM*	-17.5%	·	7.94µM*
Cn1c(=O)c2c(nc(C(=N)SCC(=O)O)n2C)n(C)c1=O	1.3%[11.4 µM]	-4.9%[9.22 µM]	-12.4%[10.9 µM]	-15.0%[11.5 µM]	2.8%[9.22 µM]
CC(=O)Nc1cccc(Cn2cccn2)c1	9.1%	19.2%	-18.6%	-12.7%	0.4%
COc1ccc(-c2cn3nc(SCC(=O)Nc4cccc(C)c4C)ccc3n2)cc1	1.2%	15.8µM*	-11.3%[10.9 µM]	·	-15.5%
Cc1sc2ncnc(Sc3nnnn3-c3ccccc3)c2c1C	?	-18.7%	-33.3%	66.1%	?
CCC(Sc1nnc2c3ccccc3n(C)c2n1)C(=O)Nc1nnc(C(C)C)s1 (stereo not drawn)	0.4%	10.2%	7.8%[10.9 µM]	·	1.3%
O=C(c1ccc(Cc2nc3ccccc3[nH]2)cc1)N1CCOCC1	·	-6.7%	·	·	-8.6%
c1ccc2c(c1)CCN(Cc1nnnn1Cc1ccc3c(c1)OCO3)C2	-0.9%	-10.8%	-14.6%	13.8%	3.7%
CCN(CC)S(=O)(=O)c1cc(C(=O)Nc2nncs2)c(Cl)cc1Cl	6.2%	-3.1%	-8.3%	31.6µM*	?
Cc1ccc(C(=O)/C=C/c2cn(CC(O)CN3CCCCCC3)c3ccccc23)cc1 (stereo not drawn)	?	12.6µM*	?	·	?
O=C(Nc1cccc(-c2nnc(-c3ccccc3)o2)c1)c1ccco1	-1.6%	8.0%	5.0%	-4.3%	3.3%
On1onc2c3cc(-c4ccccc4)nc3ccc21	?	-10.6%	-27.6%	25.1µM*	-3.0%
CCC(c1nnnn1Cc1ccccc1)N(Cc1ccco1)Cc1cc2cc(OC)ccc2[nH]c1=O (stereo not drawn)	3.98µM*	-5.6%	·	14.2%	-13.6%
CCCCC#Cc1nc(N)c2ncn([C@@H]3O[C@@H](C(=O)NCC)[C@H](O)[C@@H]3O)c2n1	?	-16.8%	·	?	8.6%
O=c1c(-c2ccc(F)cc2)nc2cnc(N3CCNCC3)nc2n1Cc1ccc(F)cc1	-3.5%[11.4 µM]	?	-56.1%	14.2%	22.5%
CC(CNC(=O)c1ccc2c(c1)nc1n2CCCCC1)c1ccccc1 (stereo not drawn)	?	12.6µM*	-12.3%[10.9 µM]	·	?
O=C(COC(=O)c1cccc(NC(=O)c2ccco2)c1)c1ccc(Br)cc1	?	0.7%	-95.7%	15.8µM*	19.1%
Cc1nn(-c2ccc(N3CCCCC3)nn2)c(C)c1CCC(=O)Nc1cccc(F)c1	8.2%	?	-5.3%[10.9 µM]	·	?
O=C(c1cc(-c2ccc(Cl)cc2Cl)on1)N1CCOCC1	3.0%	10µM*	-62.7%	8.4%	3.16µM*
CCOC(=O)OCC1OC(C#Cc2ccccc2)C=CC1OC(=O)OCC (stereo not drawn)	·	-12.9%[9.22 µM]	·	-3.1%[11.5 µM]	2.5%[9.22 µM]
O=C(O)c1cc(O)c2c(c1)[C@H]([C@H]1c3cc(C(=O)O)cc(O)c3C(=O)c3c(O[C@@H]4OC(CO)C(O)C(O)C4O)cccc31)c1cccc(O[C@@H]3OC(CO)C(O)C(O)C3O)c1C2=O (stereo partly drawn)	·	-20.6%	-6.6%	?	-22.9%
Cc1ccc2c(c1)[nH]c1c(N3CCN(Cc4ccccc4)CC3)ncnc12	?	-29.9%	-21.1%	15.8µM*	-22.3%

Source: PubChem BioAssay
